Measurements as given in PubChem BioAssay AID2472 (National Center for Advancing Translational Sciences (NCATS), 2010).
In all, about 290,000 compounds went through this assay and about 2,000 (0.69%) were called active. Shown is part of a subset that was picked to be rich in actives. Values without a mark were called inactive. Cut-off read from the data, not from the text of the source: active = activity change below about -30%; inactive = the rest, inconclusive results apart.

Assay: qHTS Assay for Inhibitors of Fructose-1,6-bisphosphate Aldolase from Giardia Lamblia: Coupling assay counterscreen
Conditions: coupling enzyme system counterscreen, AmpLite Red fluorescence; at 58.2 µM (top of the series)
In short: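 Counterscreen of the coupled detection system alone, without aldolase: glyceraldehyde-3-phosphate coupling enzymes plus AmpLite Red readout. Compounds at 57.5 uM final, 10 min RT preincubation, 20 min RT reaction, fluorescence 525/598 nm.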
% is set by controls: 0 for no effect and ±100 for the full control effect.

Row | Structure (SMILES) | activity change, negative = inhibition
1 | O=c1c2cc(Br)ccc2nc(-c2cccc(Cl)c2)n1O | -2.84%
2 | Clc1ccccc1CSc1nnc(-c2ccco2)c(-c2ccco2)n1 | -6.43%
3 | CCN(CC)c1ccc2cc(C(N)=O)/c(=N\NC(=O)c3ccncc3)oc2c1 | -7.4%
4 | COc1ccc(OCC(=O)Nc2ccc(NC(=O)c3ccco3)c(C)c2)cc1 | -0.451%
5 | O=C1Nc2ccc([N+](=O)[O-])cc2C1=Nc1cccc(CO)c1 | -33% (active)
6 | COc1c(O)c2c(=O)cc(OC)c3c4c(OC)cc(=O)c5c(O)c(OC)c6c(c(c1C[C@@](C)(O)[C@H]6C(C)=O)c23)c54 | -12.5%
7 | O=C1CN(Cc2ccccc2)S(=O)(=O)c2ccccc21 | 13.2%
8 | C=CCOc1ccccc1/C=N/NC(=O)Cc1ccccc1 | 3.68%
9 | CN(CCOc1ccccc1)C(=O)c1cc(COc2c(F)cccc2F)on1 | -0.542%
10 | CC(C)N(C(=O)c1ccc(-c2ccccc2F)cc1)C(C)C | -0.0112%
11 | CN1CCN(/N=C2/C(=O)Nc3ccc([N+](=O)[O-])cc32)CC1 | -19.1%
12 | COCCNC(=O)Nc1ccc2nc(-c3ccco3)c(-c3ccco3)nc2c1 | -35% (active)
13 | CN(C)c1ccc(S(=O)(=O)NCC(=O)NCC2CCCCC2)cc1[N+](=O)[O-] | -0.658%
14 | C=C1CCN(Cc2ccc(OC)cc2)S(=O)(=O)c2ccccc21 | -9.95%
15 | Cc1cc(C)c(C#N)c(N2CCC(C(N)=O)CC2)n1 | 0.379%
16 | CCOc1ccccc1/C=N/NC(=O)CNC(=O)COc1ccccc1 | -43.5% (active)
17 | COc1cccc(-c2cc(NCCc3c[nH]c4ccc(OC)cc34)ncn2)c1 | -31% (active)
18 | CC(C)N1CCc2c(sc(NC(=O)Cc3ccccc3)c2C#N)C1 | -3%
19 | Cc1ccc(/C=N/NC(=O)CNC(=O)COc2ccccc2)o1 | 0.654%
20 | COc1ccc(OCCCON2C(=O)c3ccccc3C2=O)cc1 | 0.279%
21 | Cc1ccc(OCC(=O)Nc2ccccc2Sc2ccc(Cl)cc2)c([N+](=O)[O-])n1 | -30.3% (active)
22 | CC1(C)c2[nH]c3ccccc3c2C[C@H]2C(=O)N(N)CC(=O)N21 | 2.07%
23 | CCCc1c(C(=O)Nc2ccc(F)cc2)cnn1-c1ccccc1 | -6.8%

Row | Structure (SMILES) | activity change, negative = inhibition
24 | O=C(Nc1ccccc1N1CCOCC1)c1ccc(OCc2cscn2)cc1 | -3.06%
25 | Oc1ccc2ccccc2c1N=Nc1nccs1 | -6.8%
26 | CC(C)CNC(=S)NC(=O)c1ccc(Cl)cc1 | -5.21%
27 | Cc1ccc(C23CC4CC(CC(C(=O)NCC(=O)O)(C4)C2)C3)cc1 | 6.61%
28 | CCN(CC)c1ccc(C(=O)Nn2c(C)nc3ccccc3c2=O)cc1 | 2.59%
29 | COc1ccc(CC(=O)N/N=C/c2cc([N+](=O)[O-])cc(Br)c2O)cc1 | 8.72%
30 | COc1ccc(N=C(C)c2sc3ccccc3c2O)cc1 | -5.39%
31 | COc1ccc2[nH]cc(CCNc3ncnc4ccc(-c5ccccc5CN(C)C)cc34)c2c1 | -1.31%
32 | COc1ccc2cc(S(=O)(=O)Nc3ccccn3)ccc2c1 | 0.329%
33 | CC1=C(C(N)=O)C(c2ccc(F)cc2)n2nc(CCCO)nc2N1 (stereo not given) | -0.212%
34 | COc1ccc(N2CCN(C(=O)CCSCc3ccccc3F)CC2)cc1 | 2.76%
35 | O=C1C(Cl)=C(N2CCOCC2)C(=O)N1c1ccccc1 | 4.18%
36 | COc1ccc(-c2nc3c(c4c2C[C@H](c2ccccc2)OC4)CN(C(=O)c2ccco2)CC3)c(C)c1 | -0.274%
37 | CCN(CC)c1ccc2oc(=O)c(C)nc2c1 | -46.3% (active)
38 | COc1ccc(N2CCN(C(C)=C3C(=O)c4ccccc4C3=O)CC2)cc1 | -5.52%
39 | Cc1ccc(-c2nc3ccccc3[nH]c2=O)cc1 | 1.32%
40 | CNC(=S)NNC(=O)c1oc2nc(-c3ccccc3)cc(-c3ccco3)c2c1N | -33.1% (active)
41 | O=C(N/N=C/c1c(Cl)[nH]c2ccccc12)c1sc2ccccc2c1Cl | -8.68%
42 | O=C1C(c2ccccn2)=[N+]([O-])c2ccccc21 | -40.5% (active)
43 | O=C1C2C(c3ccccc3)CC=CC2C(c2ccoc2)N1Cc1ccccc1 (stereo not given) | 8.25%
44 | COc1cccc([C@@H]2Oc3ccc(Br)cc3C(=O)[C@H]2OC(=O)NCc2ccc3c(c2)OCO3)c1 | 1.06%
45 | CCOC(=O)C1=C(c2ccc(OC)cc2)C(=O)c2ccccc2C1=O | -63.5% (active)
46 | O=c1ccc2cc(S(=O)(=O)Nc3ccccc3F)ccc2o1 | 2.93%

Row | Structure (SMILES) | activity change, negative = inhibition
47 | CN1c2ccc([N+](=O)[O-])cc2C(C)(C)C12C=Cc1cc(C(=O)O)ccc1O2 (stereo not given) | 6.4%
48 | CC(C)(c1ccccc1)c1ccc(OCCN2CCCC2)cc1 | 1.45%
49 | COC(=O)[C@@]1(Cc2ccc(F)cc2)[C@H]2c3cc(C(=O)N4CCCC4)n(C[C@H](O)CO)c3C[C@H]2CN1C(=O)c1ccccc1 | 4.89%
50 | O=[N+]([O-])c1ccc(Sc2n[nH]c(-c3ccco3)n2)nc1 | 3.58%
51 | CCC(=O)Nc1ccc2nn(-c3ccc(F)cc3)nc2c1 | 0.799%
52 | Cc1cccnc1NC(=O)CSc1nnc(COc2ccc(C(C)C)cc2)n1C | -3.92%
53 | COc1ccc(-c2c3c(=O)n(C)c(=O)n(C)c3cn2NC(C)=O)cc1 | -2.71%
54 | CC[N+](C)(CC)CCC[n+]1c(-c2ccccc2)c2cc(N)ccc2c2ccc(N)cc21 | -38.7% (active)
55 | O=S(=O)(Nc1ccc2cn[nH]c2c1)c1ccccc1 | -8.07%
56 | Cc1ccccc1NC(=O)N1CCCC1C(=O)NCc1ccccc1 (stereo not given) | 2.24%
57 | Cn1c(CCN2CCCC2)nc2cc(NS(=O)(=O)c3ccccc3)ccc21 | -1.06%
58 | Oc1c(C=Nc2cccc3nsnc23)ccc2ccccc12 | -48.9% (active)
59 | C=CC1=C2C=C(C3CC3)N(C(CO)CO)C=C2C(=O)C(C)(OC(=O)c2ccco2)C1=O (stereo not given) | -18.7%
60 | CCSc1nsc(NC(=O)Nc2cccc(C(C)=O)c2)n1 | -3.71%
61 | CCN1C(=O)c2cccc3c(S(=O)(=O)Nc4ccccc4O)ccc1c23 | -10.8%
62 | COc1ccc(CCC(C)N2CCc3ccccc3C2)cc1 (stereo not given) | -2.37%
63 | CCOC(=O)c1cc2occc2n1CC(=O)N1CCN(C(=O)c2ccco2)CC1 | 2.42%
64 | CN(C)/C=C1/C(=O)Nc2ccccc21 | 2.47%
65 | CCOC(=O)c1c(C)[nH]c2c1-c1ccccc1C(=O)C2=O | -46.9% (active)
66 | O=[N+]([O-])c1ccc(O)c(/C=N/Nc2ccccc2[N+](=O)[O-])c1 | 0.257%
67 | CCc1ccccc1NC(=O)CN(C)C(=O)COc1ccc(C)nc1[N+](=O)[O-] | -2.08%
68 | CCCCN(CC)C(=O)C1CCCN(S(=O)(=O)c2cccc3nsnc23)C1 (stereo not given) | -1.17%
69 | c1coc(-c2nc3nc4ccccc4n3nc2-c2ccco2)c1 | -45.8% (active)

Row | Structure (SMILES) | activity change, negative = inhibition
70 | O=C(O)CCC(=O)NCc1ccc2[nH]c3c(c2c1)CCCC3 | -41.3% (active)
71 | Cc1ccc(OCc2nc3ccccc3n2C)cc1 | -0.274%
72 | Cn1c(=O)c2cn(-c3cccc4ccccc34)cc2n(C)c1=O | -34.2% (active)
73 | COc1ccc(C(=O)NC2=NCCS2)c(OC)c1 | 0.219%
74 | C[n+]1ccc(/C=C/c2c[nH]c3ccccc23)cc1 | -48.5% (active)
75 | O=C(Nc1cccc2ncccc12)C(Cl)(Cl)Cl | 0.503%
76 | O=C(Nc1cc(C(=O)Nc2ccc(S(=O)(=O)O)cc2)cc(C(=O)Nc2ccc(S(=O)(=O)O)cc2)c1)Nc1cc(C(=O)Nc2ccc(S(=O)(=O)O)cc2)cc(C(=O)Nc2ccc(S(=O)(=O)O)cc2)c1 | 4.94%
77 | CCOc1cc(-c2cc(-c3ccc(NC(C)=O)cc3)nc(N)c2C#N)ccc1O | -0.764%
78 | Cc1nn(-c2ccccc2)c(Cl)c1/C=C/C(=O)c1ccc(O)cc1 | 6.85%
79 | C=C(C(C)=O)C(O)c1cccs1 (stereo not given) | 2.11%
80 | N#Cc1c(N2CCCCC2)nc(N)c2c(N)nc(SCC(=O)O)cc12 | -31.7% (active)
81 | CCN1C(=O)c2cccc3c(N)ccc1c23 | -57.1% (active)
82 | CCOc1ccc(NC(=O)CCC(=O)N/N=C/c2ccc([N+](=O)[O-])s2)cc1 | 0.71%
83 | Cc1ccc(C(=O)N2CCCCCC2)cc1Br | 0.385%
84 | COc1cccc(CN(C)C(=O)CC23CC4CC(CC(C4)C2)C3)c1OC | -1.24%
85 | O=C(O)c1cc(S(=O)(=O)NC2CCCc3ccccc32)ccc1O (stereo not given) | 20.1%
86 | CCCC(=O)N1CCC(CCC(=O)NC2CC2)CC1 | 0.0768%
87 | COc1ccc(-c2c3c(=O)n(C)c(=O)n(C)c3cn2-c2cccc(OC)c2)cc1 | 3.67%
88 | Cc1[nH][nH]c(=O)c1C(c1ccc(-c2ccc(Cl)cc2)o1)c1c(C)[nH][nH]c1=O | -48.6% (active)
89 | COc1ccc(CN2CCCC(N3CCc4ccccc4C3)C2)c(O)c1 (stereo not given) | 0.955%
90 | CCCCC/C=C\C/C=C\C/C=C\CCCCC(=O)NCC(=O)O | 4.26%
